From article PMC7862700, “An all-to-all approach to the identification of sequence-specific readers for epigenetic DNA modifications on cytosine”

Columns and labels:
Assay in all cases: DAPPL (digital affinity profiling via proximity ligation, sequencing); 10 mM Tris-HCl pH 7.5, 50 mM NaCl, 1 mM DTT, 4% glycerol, room temperature, 30 min; GST-TFs on glutathione beads, 16-mer random dsDNA library, 0.1% formaldehyde crosslink after washing; high values mean tight binding
[1] = target: SPI1 (Homo sapiens, UniProt P17947 1-270); conditions: protein: recombinant; tags: N-terminal GST; dsDNA, one strand shown
How it was run: (§1)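 Human transcription factors carrying a GST fusion were produced in yeast, bound to glutathione beads, tagged with DNA barcodes and pooled together with a tag-only sample. Each pool was held with 200 nmole of a random double-stranded 16-mer DNA library in Tris/NaCl/DTT/glycerol buffer for 30 min at room temperature, then washed, crosslinked in 0.1% formaldehyde, proximity-ligated with BsaI/T4 ligase (1 h, 37 °C), PCR-amplified and sequenced on an Illumina NextSeq500. Binding signal is the read frequency of each hexamer for a given factor divided by its frequency in the tag-only sample.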

[2] = target: T1, FEV (Homo sapiens, UniProt Q99581 1-238); conditions: protein: recombinant; tags: N-terminal GST; dsDNA, one strand shown
T1 sequence: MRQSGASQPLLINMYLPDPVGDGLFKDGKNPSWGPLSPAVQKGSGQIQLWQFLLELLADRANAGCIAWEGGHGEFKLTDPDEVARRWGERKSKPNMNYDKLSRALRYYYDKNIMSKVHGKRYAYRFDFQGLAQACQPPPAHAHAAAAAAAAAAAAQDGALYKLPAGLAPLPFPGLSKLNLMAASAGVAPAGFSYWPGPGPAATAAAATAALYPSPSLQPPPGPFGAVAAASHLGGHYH
How it was run: as §1

[3] = target: T2, ELF5 (Homo sapiens, UniProt Q9UKW6-2 1-255); conditions: protein: recombinant; tags: N-terminal GST; dsDNA, one strand shown
T2 sequence: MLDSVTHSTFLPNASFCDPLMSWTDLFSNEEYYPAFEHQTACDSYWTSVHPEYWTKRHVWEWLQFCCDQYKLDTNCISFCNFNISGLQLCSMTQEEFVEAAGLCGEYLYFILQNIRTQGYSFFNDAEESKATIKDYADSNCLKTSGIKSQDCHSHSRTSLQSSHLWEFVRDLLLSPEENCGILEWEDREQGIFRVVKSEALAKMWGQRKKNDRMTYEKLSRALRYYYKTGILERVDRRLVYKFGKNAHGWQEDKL
How it was run: as §1

[4] = target: T3, ETV2 (Homo sapiens, UniProt O00321 1-342); conditions: protein: recombinant; tags: N-terminal GST; dsDNA, one strand shown
T3 sequence: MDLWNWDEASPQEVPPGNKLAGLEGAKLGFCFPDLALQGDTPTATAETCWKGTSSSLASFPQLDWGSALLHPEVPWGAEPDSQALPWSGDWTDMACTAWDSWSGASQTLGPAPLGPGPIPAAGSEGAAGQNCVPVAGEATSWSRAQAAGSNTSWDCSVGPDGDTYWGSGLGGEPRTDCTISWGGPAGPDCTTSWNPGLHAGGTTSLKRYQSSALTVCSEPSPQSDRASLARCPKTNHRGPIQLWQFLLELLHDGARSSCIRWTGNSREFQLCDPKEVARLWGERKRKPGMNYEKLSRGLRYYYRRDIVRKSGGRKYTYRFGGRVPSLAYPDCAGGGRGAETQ
How it was run: as §1

[5] = target: CRX (Homo sapiens, UniProt O43186 1-299); conditions: protein: recombinant; tags: N-terminal GST; dsDNA, one strand shown
CRX, sequence (O43186 whole entry): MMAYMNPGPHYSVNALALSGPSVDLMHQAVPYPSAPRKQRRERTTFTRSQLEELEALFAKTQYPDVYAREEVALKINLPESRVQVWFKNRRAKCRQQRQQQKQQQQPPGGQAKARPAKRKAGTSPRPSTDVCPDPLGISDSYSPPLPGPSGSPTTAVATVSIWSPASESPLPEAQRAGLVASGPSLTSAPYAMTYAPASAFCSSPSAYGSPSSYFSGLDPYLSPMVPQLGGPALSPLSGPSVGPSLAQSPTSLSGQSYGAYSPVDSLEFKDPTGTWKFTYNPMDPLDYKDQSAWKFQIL
How it was run: as §1

[6] = target: T4, FLI1 (Homo sapiens, UniProt Q01543 1-452); conditions: protein: recombinant; tags: N-terminal GST; dsDNA, one strand shown
T4 sequence: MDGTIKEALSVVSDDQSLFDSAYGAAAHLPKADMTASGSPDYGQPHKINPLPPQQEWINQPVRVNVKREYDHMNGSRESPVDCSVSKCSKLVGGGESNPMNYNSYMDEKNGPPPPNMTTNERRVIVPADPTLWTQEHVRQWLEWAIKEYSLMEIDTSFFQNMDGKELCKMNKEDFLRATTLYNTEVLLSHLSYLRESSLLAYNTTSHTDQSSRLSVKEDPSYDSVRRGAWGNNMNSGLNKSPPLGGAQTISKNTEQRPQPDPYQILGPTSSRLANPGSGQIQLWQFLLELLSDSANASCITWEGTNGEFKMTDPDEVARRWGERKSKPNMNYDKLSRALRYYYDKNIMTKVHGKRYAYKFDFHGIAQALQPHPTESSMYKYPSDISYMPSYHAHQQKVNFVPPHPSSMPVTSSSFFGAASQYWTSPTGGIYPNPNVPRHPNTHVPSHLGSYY
How it was run: as §1

[7] = target: HSF1 (Homo sapiens, UniProt Q00613 1-529); conditions: protein: recombinant; tags: N-terminal GST; chain copies: 3; dsDNA, one strand shown
HSF1, sequence (Q00613 whole entry): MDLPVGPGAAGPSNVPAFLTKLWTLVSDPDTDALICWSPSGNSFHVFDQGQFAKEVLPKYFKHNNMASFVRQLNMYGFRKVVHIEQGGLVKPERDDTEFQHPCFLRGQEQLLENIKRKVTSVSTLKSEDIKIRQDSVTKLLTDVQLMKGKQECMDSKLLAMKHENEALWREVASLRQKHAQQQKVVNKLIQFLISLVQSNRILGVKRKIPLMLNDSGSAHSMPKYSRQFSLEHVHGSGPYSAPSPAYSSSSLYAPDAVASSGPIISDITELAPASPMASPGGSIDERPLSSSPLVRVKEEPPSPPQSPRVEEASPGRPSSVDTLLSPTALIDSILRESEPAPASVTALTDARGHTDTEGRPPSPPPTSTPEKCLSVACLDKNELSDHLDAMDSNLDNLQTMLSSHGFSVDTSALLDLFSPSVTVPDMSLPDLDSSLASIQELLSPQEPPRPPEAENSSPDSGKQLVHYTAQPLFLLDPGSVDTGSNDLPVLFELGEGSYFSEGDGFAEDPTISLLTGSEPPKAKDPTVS
How it was run: as §1

Sequence: GTTGGT
- binding signal [1]: 1.02 fold enrichment (6-mer frequency, TF over GST control)

Sequence: GCCCGG
- binding signal [2]: 1.04 fold enrichment (6-mer frequency, TF over GST control)
- binding signal [3]: 1.05 fold enrichment (6-mer frequency, TF over GST control)

Sequence: GTGCCT
- binding signal [1]: 1.15 fold enrichment (6-mer frequency, TF over GST control)
- binding signal [4]: 1.22 fold enrichment (6-mer frequency, TF over GST control)

Sequence: CATAGT
- binding signal [3]: 1 fold enrichment (6-mer frequency, TF over GST control)

Sequence: TAGGCC
- binding signal [2]: 1.05 fold enrichment (6-mer frequency, TF over GST control)
- binding signal [5]: 1.21 fold enrichment (6-mer frequency, TF over GST control)

Sequence: AACTGT
- binding signal [4]: 1.15 fold enrichment (6-mer frequency, TF over GST control)

Sequence: CAGTTC
- binding signal [1]: 1.08 fold enrichment (6-mer frequency, TF over GST control)
- binding signal [3]: 1 fold enrichment (6-mer frequency, TF over GST control)

Sequence: AAACAG
- binding signal [1]: 1.13 fold enrichment (6-mer frequency, TF over GST control)
- binding signal [3]: 1.03 fold enrichment (6-mer frequency, TF over GST control)

Sequence: GTACCA
- binding signal [1]: 1.11 fold enrichment (6-mer frequency, TF over GST control)
- binding signal [2]: 1.01 fold enrichment (6-mer frequency, TF over GST control)

Sequence: AGTCCT
- binding signal [1]: 1.2 fold enrichment (6-mer frequency, TF over GST control)
- binding signal [4]: 1.02 fold enrichment (6-mer frequency, TF over GST control)
- binding signal [3]: 1.17 fold enrichment (6-mer frequency, TF over GST control)

Sequence: CATAGC
- binding signal [4]: 1.06 fold enrichment (6-mer frequency, TF over GST control)

Sequence: GTGCCC
- binding signal [1]: 1.07 fold enrichment (6-mer frequency, TF over GST control)
- binding signal [2]: 1 fold enrichment (6-mer frequency, TF over GST control)

Sequence: CTGTAG
- binding signal [3]: 1.01 fold enrichment (6-mer frequency, TF over GST control)

Sequence: CCAAGT
- binding signal [6]: 1.02 fold enrichment (6-mer frequency, TF over GST control)

Sequence: GCCGGA
- binding signal [2]: 1.59 fold enrichment (6-mer frequency, TF over GST control)
- binding signal [3]: 1.05 fold enrichment (6-mer frequency, TF over GST control)

Sequence: GAAACC
- binding signal [2]: 1.08 fold enrichment (6-mer frequency, TF over GST control)
- binding signal [4]: 1.06 fold enrichment (6-mer frequency, TF over GST control)
- binding signal [3]: 1.03 fold enrichment (6-mer frequency, TF over GST control)

Sequence: AGTACC
- binding signal [1]: 1.03 fold enrichment (6-mer frequency, TF over GST control)
- binding signal [4]: 1.03 fold enrichment (6-mer frequency, TF over GST control)
- binding signal [3]: 1.02 fold enrichment (6-mer frequency, TF over GST control)

Sequence: GGATAC
- binding signal [4]: 1.01 fold enrichment (6-mer frequency, TF over GST control)
- binding signal [3]: 1.02 fold enrichment (6-mer frequency, TF over GST control)

Sequence: ATAGGC
- binding signal [2]: 1.07 fold enrichment (6-mer frequency, TF over GST control)
- binding signal [5]: 1.14 fold enrichment (6-mer frequency, TF over GST control)

Sequence: GGCTAT
- binding signal [1]: 1.03 fold enrichment (6-mer frequency, TF over GST control)
- binding signal [2]: 1.06 fold enrichment (6-mer frequency, TF over GST control)
- binding signal [4]: 1.06 fold enrichment (6-mer frequency, TF over GST control)
- binding signal [3]: 1.02 fold enrichment (6-mer frequency, TF over GST control)

Sequence: ATCCGT
- binding signal [2]: 1.1 fold enrichment (6-mer frequency, TF over GST control)
- binding signal [5]: 1.08 fold enrichment (6-mer frequency, TF over GST control)
- binding signal [3]: 1.17 fold enrichment (6-mer frequency, TF over GST control)

Sequence: TATGAG
- binding signal [5]: 1.1 fold enrichment (6-mer frequency, TF over GST control)

Sequence: GGACTT
- binding signal [1]: 1.2 fold enrichment (6-mer frequency, TF over GST control)
- binding signal [2]: 1.4 fold enrichment (6-mer frequency, TF over GST control)
- binding signal [4]: 1.19 fold enrichment (6-mer frequency, TF over GST control)
- binding signal [5]: 1.08 fold enrichment (6-mer frequency, TF over GST control)
- binding signal [3]: 1.24 fold enrichment (6-mer frequency, TF over GST control)

Sequence: AGCGTC
- binding signal [1]: 1.06 fold enrichment (6-mer frequency, TF over GST control)
- binding signal [2]: 1.04 fold enrichment (6-mer frequency, TF over GST control)
- binding signal [3]: 1.04 fold enrichment (6-mer frequency, TF over GST control)

Sequence: TGGTCG
- binding signal [4]: 1.08 fold enrichment (6-mer frequency, TF over GST control)

Sequence: CCACCG
- binding signal [1]: 1.04 fold enrichment (6-mer frequency, TF over GST control)
- binding signal [2]: 1.26 fold enrichment (6-mer frequency, TF over GST control)
- binding signal [3]: 1.02 fold enrichment (6-mer frequency, TF over GST control)

Sequence: GCTAAG
- binding signal [6]: 1.13 fold enrichment (6-mer frequency, TF over GST control)
- binding signal [7]: 1.13 fold enrichment (6-mer frequency, TF over GST control)
- binding signal [4]: 1.07 fold enrichment (6-mer frequency, TF over GST control)
- binding signal [5]: 1.75 fold enrichment (6-mer frequency, TF over GST control)
- binding signal [3]: 1.01 fold enrichment (6-mer frequency, TF over GST control)

Sequence: TCGAGC
- binding signal [6]: 1.02 fold enrichment (6-mer frequency, TF over GST control)
- binding signal [7]: 1.46 fold enrichment (6-mer frequency, TF over GST control)
- binding signal [4]: 1.04 fold enrichment (6-mer frequency, TF over GST control)
- binding signal [5]: 1.01 fold enrichment (6-mer frequency, TF over GST control)

Sequence: TGGATA
- binding signal [6]: 1.08 fold enrichment (6-mer frequency, TF over GST control)
- binding signal [2]: 1.03 fold enrichment (6-mer frequency, TF over GST control)
- binding signal [7]: 1.2 fold enrichment (6-mer frequency, TF over GST control)
- binding signal [4]: 1.02 fold enrichment (6-mer frequency, TF over GST control)
- binding signal [5]: 1.34 fold enrichment (6-mer frequency, TF over GST control)
- binding signal [3]: 1.04 fold enrichment (6-mer frequency, TF over GST control)

Sequence: CATGCG
- binding signal [6]: 1.01 fold enrichment (6-mer frequency, TF over GST control)
- binding signal [7]: 1.07 fold enrichment (6-mer frequency, TF over GST control)
- binding signal [4]: 1 fold enrichment (6-mer frequency, TF over GST control)

Sequence: GATTTA
- binding signal [6]: 1.02 fold enrichment (6-mer frequency, TF over GST control)
- binding signal [7]: 1.54 fold enrichment (6-mer frequency, TF over GST control)
- binding signal [4]: 1.05 fold enrichment (6-mer frequency, TF over GST control)
- binding signal [5]: 2.33 fold enrichment (6-mer frequency, TF over GST control)

Sequence: TCTAGA
- binding signal [6]: 1.05 fold enrichment (6-mer frequency, TF over GST control)
- binding signal [7]: 6.17 fold enrichment (6-mer frequency, TF over GST control)
- binding signal [5]: 2.19 fold enrichment (6-mer frequency, TF over GST control)

Sequence: AGATCT
- binding signal [6]: 1.06 fold enrichment (6-mer frequency, TF over GST control)
- binding signal [7]: 1.47 fold enrichment (6-mer frequency, TF over GST control)
- binding signal [4]: 1.11 fold enrichment (6-mer frequency, TF over GST control)
- binding signal [5]: 1.33 fold enrichment (6-mer frequency, TF over GST control)

Sequence: TAAGGG
- binding signal [6]: 1.01 fold enrichment (6-mer frequency, TF over GST control)
- binding signal [2]: 1 fold enrichment (6-mer frequency, TF over GST control)
- binding signal [7]: 1.12 fold enrichment (6-mer frequency, TF over GST control)
- binding signal [5]: 1.49 fold enrichment (6-mer frequency, TF over GST control)
- binding signal [3]: 1.06 fold enrichment (6-mer frequency, TF over GST control)

Sequence: TTGCCA
- binding signal [6]: 1.07 fold enrichment (6-mer frequency, TF over GST control)
- binding signal [1]: 1.07 fold enrichment (6-mer frequency, TF over GST control)
- binding signal [2]: 1.11 fold enrichment (6-mer frequency, TF over GST control)
- binding signal [7]: 1.01 fold enrichment (6-mer frequency, TF over GST control)
- binding signal [5]: 1.06 fold enrichment (6-mer frequency, TF over GST control)
- binding signal [3]: 1.04 fold enrichment (6-mer frequency, TF over GST control)
